In the supplement of paper PMC11732987, “Enantioselective OTUD7B fragment discovery through chemoproteomics screening and high-throughput optimisation” (Communications Chemistry, 2025):

Assays:
Experiment in all cases: log2 ratio of Biotin-Ahx-Ub-VS probe labelling (fragment/DMSO); higher = less target engagement (more negative = stronger competition), active = hit call of the paper (q ≤ 0.05, log2 ratio ≤ -1)
Conditions in all cases: compound concentration: 200 uM; treatment time: 3 h
USP42 = molecular target: T1, USP42 (UniProt Q9H9J4)
T1 sequence (whole entry): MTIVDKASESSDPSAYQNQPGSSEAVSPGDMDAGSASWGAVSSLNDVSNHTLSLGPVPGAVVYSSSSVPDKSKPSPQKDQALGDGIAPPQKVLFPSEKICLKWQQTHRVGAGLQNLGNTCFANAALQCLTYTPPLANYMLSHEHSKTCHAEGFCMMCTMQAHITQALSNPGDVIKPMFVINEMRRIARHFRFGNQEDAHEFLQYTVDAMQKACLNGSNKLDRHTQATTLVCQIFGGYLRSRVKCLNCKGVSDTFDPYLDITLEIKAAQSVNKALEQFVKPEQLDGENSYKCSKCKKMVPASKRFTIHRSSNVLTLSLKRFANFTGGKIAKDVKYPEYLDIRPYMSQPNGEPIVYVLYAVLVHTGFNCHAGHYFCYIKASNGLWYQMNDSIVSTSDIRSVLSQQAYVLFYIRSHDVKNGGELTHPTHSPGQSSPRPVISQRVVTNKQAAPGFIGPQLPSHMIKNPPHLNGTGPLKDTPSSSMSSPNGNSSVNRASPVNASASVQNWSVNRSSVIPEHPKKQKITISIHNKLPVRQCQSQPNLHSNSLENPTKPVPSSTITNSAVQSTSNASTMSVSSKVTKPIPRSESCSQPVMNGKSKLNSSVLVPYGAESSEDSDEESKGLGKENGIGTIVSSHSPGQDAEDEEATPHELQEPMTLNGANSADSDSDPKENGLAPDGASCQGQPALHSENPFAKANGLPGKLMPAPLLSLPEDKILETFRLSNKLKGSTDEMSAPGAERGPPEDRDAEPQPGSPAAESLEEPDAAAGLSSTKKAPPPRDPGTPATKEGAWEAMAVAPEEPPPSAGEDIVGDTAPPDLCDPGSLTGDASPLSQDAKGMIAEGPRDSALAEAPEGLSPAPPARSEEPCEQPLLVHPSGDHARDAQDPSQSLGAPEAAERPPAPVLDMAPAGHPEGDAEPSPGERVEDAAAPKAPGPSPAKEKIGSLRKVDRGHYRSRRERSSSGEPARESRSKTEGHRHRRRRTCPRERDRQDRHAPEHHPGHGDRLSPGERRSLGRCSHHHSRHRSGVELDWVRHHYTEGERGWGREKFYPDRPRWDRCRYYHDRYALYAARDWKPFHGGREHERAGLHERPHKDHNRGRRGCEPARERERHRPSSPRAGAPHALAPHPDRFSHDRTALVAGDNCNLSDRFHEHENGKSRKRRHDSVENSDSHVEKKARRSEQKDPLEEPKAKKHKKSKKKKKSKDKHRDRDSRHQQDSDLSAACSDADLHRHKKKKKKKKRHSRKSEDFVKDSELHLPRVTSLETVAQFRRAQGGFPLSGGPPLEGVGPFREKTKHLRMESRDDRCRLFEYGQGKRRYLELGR
Summary of the method: (§1)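 HEK293T lysate (495 µg per sample, in Tris/CHAPS/IGEPAL buffer with protease inhibitors) was exposed in triplicate for 3 h to fragment at 200 µM or to vehicle, then to Biotin-Ahx-Ub-VS at 0.5 µM final for 1 h. Labelled DUBs were enriched on NeutrAvidin, digested with LysC and trypsin, and analysed by diaPASEF LC-MS/MS. Spectronaut label-free quantities were normalised to the global median, and values are average log2 ratios of fragment over vehicle from an unpaired t-test. Only proteins with ≥2 unique peptides were used.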

USP46 = USP46 (UniProt P62068)
Chain of USP46 (P62068 whole entry): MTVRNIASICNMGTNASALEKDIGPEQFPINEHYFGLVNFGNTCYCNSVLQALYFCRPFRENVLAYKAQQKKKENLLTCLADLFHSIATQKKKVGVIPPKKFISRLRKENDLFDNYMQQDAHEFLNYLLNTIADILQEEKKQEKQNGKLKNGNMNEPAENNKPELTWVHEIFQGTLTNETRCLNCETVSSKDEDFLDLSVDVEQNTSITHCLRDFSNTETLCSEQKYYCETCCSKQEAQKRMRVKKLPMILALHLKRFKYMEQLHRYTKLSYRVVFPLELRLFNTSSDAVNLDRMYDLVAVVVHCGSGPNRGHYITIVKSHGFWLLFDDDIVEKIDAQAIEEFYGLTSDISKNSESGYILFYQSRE
Summary of the method: as §1

USP47 = molecular target: T2, USP47 (UniProt Q96K76)
T2 sequence (whole entry): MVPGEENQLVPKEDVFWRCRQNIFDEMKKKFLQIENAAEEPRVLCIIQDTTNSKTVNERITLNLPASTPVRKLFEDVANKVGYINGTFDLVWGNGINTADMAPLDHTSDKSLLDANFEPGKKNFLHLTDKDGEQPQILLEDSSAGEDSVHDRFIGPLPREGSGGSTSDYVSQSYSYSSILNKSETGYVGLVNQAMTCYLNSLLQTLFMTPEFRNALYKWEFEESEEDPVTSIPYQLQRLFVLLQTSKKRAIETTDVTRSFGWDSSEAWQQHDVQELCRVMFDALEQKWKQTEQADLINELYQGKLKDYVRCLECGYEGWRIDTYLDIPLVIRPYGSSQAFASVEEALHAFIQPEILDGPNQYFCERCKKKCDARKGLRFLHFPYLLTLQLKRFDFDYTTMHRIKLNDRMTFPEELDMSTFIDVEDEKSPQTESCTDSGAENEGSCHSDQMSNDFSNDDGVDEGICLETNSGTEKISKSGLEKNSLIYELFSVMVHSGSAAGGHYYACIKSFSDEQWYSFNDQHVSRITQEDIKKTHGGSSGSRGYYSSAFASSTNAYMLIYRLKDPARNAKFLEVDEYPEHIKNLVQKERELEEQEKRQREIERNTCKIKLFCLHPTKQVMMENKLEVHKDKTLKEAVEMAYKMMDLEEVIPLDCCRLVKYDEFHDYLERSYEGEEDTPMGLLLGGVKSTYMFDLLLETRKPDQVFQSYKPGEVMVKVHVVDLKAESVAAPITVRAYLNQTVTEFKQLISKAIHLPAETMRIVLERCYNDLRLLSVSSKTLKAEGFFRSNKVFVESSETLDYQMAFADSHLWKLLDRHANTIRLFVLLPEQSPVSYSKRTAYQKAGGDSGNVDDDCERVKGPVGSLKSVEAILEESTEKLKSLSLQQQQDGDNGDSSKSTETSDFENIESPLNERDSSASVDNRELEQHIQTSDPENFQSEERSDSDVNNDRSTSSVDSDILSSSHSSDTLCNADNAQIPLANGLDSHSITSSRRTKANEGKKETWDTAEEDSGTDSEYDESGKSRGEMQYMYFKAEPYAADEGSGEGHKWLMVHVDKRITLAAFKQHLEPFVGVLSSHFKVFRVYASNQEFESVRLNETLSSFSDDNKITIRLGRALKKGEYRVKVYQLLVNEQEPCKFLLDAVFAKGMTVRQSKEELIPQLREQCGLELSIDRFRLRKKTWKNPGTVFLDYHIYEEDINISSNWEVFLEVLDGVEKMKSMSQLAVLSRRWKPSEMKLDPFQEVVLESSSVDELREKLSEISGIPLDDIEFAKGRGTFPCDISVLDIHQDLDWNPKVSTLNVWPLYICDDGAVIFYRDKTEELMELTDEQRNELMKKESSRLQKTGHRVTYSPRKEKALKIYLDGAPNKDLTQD
Summary of the method: as §1

USP48 = molecular target: T3, USP48 (UniProt Q86UV5)
T3 sequence (whole entry): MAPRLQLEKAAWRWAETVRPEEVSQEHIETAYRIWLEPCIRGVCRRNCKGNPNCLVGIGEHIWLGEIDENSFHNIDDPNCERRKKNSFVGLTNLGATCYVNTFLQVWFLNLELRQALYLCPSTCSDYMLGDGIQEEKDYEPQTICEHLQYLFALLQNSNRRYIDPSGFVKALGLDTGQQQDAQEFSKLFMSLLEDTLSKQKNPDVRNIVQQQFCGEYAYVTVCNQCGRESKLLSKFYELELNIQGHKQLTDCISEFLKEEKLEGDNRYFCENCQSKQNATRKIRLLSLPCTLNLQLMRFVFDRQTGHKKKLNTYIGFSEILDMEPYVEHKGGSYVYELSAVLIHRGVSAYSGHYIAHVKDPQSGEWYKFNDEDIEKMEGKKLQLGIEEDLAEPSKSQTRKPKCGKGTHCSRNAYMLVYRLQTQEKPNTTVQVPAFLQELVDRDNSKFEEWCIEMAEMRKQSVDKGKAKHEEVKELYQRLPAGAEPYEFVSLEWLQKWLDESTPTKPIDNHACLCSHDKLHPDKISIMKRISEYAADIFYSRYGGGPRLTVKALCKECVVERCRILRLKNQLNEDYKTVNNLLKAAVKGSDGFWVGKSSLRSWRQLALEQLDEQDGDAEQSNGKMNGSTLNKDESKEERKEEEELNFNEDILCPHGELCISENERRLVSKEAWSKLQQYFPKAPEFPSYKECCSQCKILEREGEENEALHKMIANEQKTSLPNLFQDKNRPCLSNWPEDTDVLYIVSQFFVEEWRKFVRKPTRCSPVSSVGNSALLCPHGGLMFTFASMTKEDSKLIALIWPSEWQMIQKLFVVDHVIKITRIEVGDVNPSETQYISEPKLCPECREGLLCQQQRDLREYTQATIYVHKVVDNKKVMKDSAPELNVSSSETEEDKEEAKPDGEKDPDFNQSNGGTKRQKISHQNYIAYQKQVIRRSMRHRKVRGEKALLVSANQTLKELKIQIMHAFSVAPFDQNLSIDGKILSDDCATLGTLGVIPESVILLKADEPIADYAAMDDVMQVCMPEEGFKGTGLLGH
Summary of the method: as §1

USP5 = molecular target: T4, USP5 (UniProt P45974)
T4 sequence (whole entry): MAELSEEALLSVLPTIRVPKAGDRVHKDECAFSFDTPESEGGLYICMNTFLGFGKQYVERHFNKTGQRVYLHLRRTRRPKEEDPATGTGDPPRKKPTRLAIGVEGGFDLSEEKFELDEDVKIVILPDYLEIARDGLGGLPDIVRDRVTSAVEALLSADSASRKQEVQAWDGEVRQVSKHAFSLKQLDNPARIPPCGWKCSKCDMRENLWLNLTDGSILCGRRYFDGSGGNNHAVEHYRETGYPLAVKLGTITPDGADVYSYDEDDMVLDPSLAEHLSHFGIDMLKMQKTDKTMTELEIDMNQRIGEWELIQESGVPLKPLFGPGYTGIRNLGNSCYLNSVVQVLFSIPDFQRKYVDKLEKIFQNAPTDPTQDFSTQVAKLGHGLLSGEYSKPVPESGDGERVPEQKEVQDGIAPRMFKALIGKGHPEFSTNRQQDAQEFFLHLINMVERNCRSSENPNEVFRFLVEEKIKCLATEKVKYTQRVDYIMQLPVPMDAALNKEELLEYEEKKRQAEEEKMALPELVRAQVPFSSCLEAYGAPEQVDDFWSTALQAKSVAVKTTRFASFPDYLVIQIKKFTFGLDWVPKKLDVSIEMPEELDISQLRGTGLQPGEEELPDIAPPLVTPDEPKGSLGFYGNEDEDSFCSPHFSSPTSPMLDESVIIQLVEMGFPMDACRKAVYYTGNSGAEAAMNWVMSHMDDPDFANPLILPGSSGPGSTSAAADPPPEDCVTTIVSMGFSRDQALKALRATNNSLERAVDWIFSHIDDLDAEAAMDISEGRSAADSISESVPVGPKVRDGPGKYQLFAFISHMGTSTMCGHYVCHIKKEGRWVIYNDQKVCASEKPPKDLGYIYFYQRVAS
Summary of the method: as §1

USP54 = USP54 (UniProt Q70EL1)
Chain of USP54 (Q70EL1 whole entry): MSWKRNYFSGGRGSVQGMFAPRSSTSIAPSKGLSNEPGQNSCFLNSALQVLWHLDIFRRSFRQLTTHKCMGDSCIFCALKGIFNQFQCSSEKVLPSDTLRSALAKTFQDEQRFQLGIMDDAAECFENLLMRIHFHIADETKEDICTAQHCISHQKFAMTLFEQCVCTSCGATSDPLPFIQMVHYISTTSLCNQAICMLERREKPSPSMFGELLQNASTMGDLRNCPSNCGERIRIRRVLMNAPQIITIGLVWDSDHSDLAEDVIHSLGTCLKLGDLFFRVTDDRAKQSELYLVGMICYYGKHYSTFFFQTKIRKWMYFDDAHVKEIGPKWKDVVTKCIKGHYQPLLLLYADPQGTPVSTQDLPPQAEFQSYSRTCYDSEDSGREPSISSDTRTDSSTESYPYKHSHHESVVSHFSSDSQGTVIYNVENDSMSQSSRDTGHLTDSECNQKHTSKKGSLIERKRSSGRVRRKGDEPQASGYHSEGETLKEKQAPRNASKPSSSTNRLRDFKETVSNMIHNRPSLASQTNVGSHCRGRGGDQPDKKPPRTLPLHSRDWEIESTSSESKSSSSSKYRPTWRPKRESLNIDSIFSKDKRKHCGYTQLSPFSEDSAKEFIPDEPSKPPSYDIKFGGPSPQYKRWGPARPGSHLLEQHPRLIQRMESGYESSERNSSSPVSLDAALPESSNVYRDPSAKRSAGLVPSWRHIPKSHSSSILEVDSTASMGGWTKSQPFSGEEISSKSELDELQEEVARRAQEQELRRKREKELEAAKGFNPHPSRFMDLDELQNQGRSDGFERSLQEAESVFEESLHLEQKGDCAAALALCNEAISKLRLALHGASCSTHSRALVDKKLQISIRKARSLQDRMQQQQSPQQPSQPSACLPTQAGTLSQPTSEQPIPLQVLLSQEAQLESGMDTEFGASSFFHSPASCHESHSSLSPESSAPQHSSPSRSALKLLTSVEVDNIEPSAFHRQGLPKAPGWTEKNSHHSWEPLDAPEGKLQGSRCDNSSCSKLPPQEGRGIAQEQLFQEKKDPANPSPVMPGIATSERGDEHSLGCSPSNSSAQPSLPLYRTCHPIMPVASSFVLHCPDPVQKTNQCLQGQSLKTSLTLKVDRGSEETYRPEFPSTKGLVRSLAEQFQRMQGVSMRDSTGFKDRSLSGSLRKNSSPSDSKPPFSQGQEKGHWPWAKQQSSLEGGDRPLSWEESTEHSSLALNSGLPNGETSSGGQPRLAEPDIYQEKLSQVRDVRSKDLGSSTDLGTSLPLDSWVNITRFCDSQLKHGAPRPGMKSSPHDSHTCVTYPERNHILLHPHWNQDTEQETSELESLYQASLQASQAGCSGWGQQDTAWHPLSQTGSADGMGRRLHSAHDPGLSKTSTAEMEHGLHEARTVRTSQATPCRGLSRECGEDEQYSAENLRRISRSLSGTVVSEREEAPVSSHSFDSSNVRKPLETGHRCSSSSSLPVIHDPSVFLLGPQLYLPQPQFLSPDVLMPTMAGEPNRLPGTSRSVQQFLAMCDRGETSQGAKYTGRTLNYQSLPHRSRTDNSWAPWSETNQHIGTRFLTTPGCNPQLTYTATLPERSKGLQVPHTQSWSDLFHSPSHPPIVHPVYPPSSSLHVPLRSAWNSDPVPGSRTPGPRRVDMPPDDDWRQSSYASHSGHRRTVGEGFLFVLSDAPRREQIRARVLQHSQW
Summary of the method: as §1

USP7 = USP7 (UniProt Q93009)
Chain of USP7 (Q93009 whole entry, looked up): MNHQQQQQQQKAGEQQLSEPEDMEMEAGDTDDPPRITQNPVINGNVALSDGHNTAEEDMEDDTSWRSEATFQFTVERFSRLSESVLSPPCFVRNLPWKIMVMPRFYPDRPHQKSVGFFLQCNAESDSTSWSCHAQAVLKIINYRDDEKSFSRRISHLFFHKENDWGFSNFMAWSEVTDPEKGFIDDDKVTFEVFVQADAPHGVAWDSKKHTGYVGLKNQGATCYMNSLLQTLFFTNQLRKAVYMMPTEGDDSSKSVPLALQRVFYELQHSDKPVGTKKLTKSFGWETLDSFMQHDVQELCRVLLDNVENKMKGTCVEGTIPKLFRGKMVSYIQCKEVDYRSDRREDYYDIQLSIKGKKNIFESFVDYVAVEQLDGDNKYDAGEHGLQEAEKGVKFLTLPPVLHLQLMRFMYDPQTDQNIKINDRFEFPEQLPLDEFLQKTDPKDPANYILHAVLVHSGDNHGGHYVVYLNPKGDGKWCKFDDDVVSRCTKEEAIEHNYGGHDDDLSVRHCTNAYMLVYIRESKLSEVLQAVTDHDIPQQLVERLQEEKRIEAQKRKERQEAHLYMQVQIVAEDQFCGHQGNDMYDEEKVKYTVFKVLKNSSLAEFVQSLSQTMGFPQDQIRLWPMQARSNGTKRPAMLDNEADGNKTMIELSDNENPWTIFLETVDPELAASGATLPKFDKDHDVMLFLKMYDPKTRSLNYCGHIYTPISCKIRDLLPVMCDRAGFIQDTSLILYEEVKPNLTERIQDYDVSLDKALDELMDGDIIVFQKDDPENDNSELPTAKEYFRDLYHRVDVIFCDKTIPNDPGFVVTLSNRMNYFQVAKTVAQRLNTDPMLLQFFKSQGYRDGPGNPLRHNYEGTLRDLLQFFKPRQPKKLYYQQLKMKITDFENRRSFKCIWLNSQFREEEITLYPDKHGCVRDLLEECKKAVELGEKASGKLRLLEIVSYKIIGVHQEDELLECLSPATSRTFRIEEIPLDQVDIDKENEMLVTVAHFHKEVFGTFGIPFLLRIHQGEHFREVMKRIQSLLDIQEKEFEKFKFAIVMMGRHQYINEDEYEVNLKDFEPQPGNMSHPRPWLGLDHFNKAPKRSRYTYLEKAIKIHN
Summary of the method: as §1

USP8 = molecular target: T5, USP8 (UniProt P40818)
T5 sequence (whole entry): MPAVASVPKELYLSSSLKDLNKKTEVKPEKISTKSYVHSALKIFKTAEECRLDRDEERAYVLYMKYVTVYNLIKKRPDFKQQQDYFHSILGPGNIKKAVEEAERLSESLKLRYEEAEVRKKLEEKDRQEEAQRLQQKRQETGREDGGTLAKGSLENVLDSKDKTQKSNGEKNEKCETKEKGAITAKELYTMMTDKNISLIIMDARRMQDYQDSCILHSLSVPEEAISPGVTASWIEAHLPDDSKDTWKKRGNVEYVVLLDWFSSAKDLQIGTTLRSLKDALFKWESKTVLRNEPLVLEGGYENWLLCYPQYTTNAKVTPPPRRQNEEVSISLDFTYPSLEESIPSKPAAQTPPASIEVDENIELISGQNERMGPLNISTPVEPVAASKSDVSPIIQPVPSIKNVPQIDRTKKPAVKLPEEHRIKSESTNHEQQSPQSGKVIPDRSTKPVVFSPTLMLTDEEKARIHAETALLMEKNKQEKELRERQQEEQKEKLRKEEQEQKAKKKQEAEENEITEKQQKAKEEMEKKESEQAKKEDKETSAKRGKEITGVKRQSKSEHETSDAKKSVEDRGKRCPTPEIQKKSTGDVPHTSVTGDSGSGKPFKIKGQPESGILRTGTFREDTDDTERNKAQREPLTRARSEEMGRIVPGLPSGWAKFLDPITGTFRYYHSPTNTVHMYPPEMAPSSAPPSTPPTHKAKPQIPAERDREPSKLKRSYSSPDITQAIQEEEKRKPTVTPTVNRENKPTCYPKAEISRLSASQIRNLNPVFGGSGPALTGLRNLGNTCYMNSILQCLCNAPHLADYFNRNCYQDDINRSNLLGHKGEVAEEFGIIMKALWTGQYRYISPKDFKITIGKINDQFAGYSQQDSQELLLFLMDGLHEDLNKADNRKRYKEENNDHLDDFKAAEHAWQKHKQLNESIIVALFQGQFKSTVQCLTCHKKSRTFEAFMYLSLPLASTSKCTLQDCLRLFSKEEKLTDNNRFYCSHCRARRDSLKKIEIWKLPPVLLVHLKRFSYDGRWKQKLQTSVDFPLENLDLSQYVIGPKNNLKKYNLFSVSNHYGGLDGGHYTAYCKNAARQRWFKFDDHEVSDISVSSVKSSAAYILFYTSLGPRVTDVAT
Summary of the method: as §1

Measured: log2 ratio of Biotin-Ahx-Ub-VS probe labelling

O=C(CCl)Nc1nnc(CC(F)(F)F)o1
inactive: USP42 -0.117 | USP46 0.083 | USP47 0.172 | USP48 -0.236 | USP5 0.0095 | USP54 0.782 | USP7 -0.136 | USP8 -0.263
